High-throughput results (PubChem)
KDM4E inh – blocks human JMJD2E demethylase activity; actives 1.6% (n = 230,000); AID 2147; B2RXH2; Potency, µM (top dose mostly 57.1 µM), actives largely listed as inhibitors; JMJD2E catalytic domain, FDH-coupled NADH fluorescence (FDH is formaldehyde dehydrogenase); also: nearly all actives have a fitted effect of over 50% in size
Target sequence (B2RXH2 1-337 limits assumed): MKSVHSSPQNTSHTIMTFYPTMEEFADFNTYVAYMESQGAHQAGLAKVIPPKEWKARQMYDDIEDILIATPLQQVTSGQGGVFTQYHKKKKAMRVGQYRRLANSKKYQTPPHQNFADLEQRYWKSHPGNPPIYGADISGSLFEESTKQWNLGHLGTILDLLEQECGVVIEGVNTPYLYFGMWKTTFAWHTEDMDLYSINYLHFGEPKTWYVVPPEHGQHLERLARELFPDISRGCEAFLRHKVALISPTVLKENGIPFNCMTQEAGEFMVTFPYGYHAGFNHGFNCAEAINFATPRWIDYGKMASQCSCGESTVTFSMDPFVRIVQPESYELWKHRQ
Tau fibril FP – inhibitors of human tau fibril formation; K18 P301L tau heparin fibrillization, Alexa594 FP, 6 h; Potency, µM (titrated, usually from 57.7 µM), actives largely listed as inhibitors; actives 0.39% (n = 280,000); AID 1468; also: nearly all actives have a fitted effect of over 55% in size
Target sequence (P10636 561-689 P618L limits assumed): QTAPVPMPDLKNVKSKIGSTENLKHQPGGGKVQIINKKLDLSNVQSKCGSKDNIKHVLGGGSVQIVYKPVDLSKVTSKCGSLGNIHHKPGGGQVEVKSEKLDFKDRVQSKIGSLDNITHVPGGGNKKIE
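Human K18 P301L fragment (15 uM unlabeled plus 0.24 uM Alexa 594-labeled) in 100 mM sodium acetate pH 7 with compound, aggregation induced by 20 uM heparin for 6 hr at 37 C. ThT (30 uM) added for 1 hr, then Alexa 594 FP read.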
Tau ThT inhib – blocks human tau fibril formation measured by thioflavin T | AID 1460 | Potency, µM (titrated, usually from 57.4 µM), actives largely listed as inhibitors | recombinant tau K18 P301L, heparin-induced fibrillization, ThT fluorescence | P10636 | actives 2.1% (n = 270,000); also: nearly all actives have a fitted effect of over 55% in size
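Tau K18 P301L fragment (15 uM unlabeled plus 0.24 uM Alexa 594-labeled) in 100 mM sodium acetate pH 7 with compound, fibrillization induced by 20 uM heparin for 6 hr at 37 C. Thioflavin T (30 uM) added, fluorescence read after 1 hr (ex 450, em 510 nm).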
Coupling enz – coupling enzyme interference in Giardia aldolase counter-screen; coupling enzyme system counterscreen, AmpLite Red fluorescence; activity change, negative = inhibition, % at 58.2 µM, hits read low; actives 0.67% (n = 290,000); AID 2472; in the data active = activity change below about -30%
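Compounds tested against the coupling enzymes alone at 57.5 uM final; readout was AmpLite Red fluorescence (525/598 nm) after 20 min at RT.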
Tau fluor cs – counter-screen for tau fibril formation inhibitors; tau K18 P301L Alexa594 fluorescence, heparin fibrillization; Potency, µM (doses to about 57.7 µM); actives 0.93% (n = 280,000); AID 1463; also: nearly all actives have a fitted effect of over 55% in size
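Human tau K18 P301L (15 uM unlabeled, 0.24 uM Alexa 594-labeled) in 100 mM sodium acetate pH 7 with 20 uM heparin, 6 hr at 37 C. ThT 30 uM added, 1 hr ambient; Alexa 594 FP and total fluorescence read at 555/632 nm.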
A number is an active result; - = inactive; ? = inconclusive; . = no result shown; ! = not confirmed by another sample; [ ] = dose if it differs, or a comment. Most compounds without a hit are left out; they make up all but 3% or so of the library. Unless noted, calls follow the shape of the dose curve; as a rule, active = well fitted curve in the direction sought with a large enough effect; inconclusive = small, poorly fitted or top-dose-only effect, or another doubt; inactive = no such curve, though single readings can be large; an effect the other way counts as inactive or inconclusive.

SMILES	KDM4E inh	Tau fibril FP	Tau ThT inhib	Coupling enz	Tau fluor cs
COc1ccc(S(=O)(=O)Nc2ccc3c(c2)N(C(C)=O)CCC3)cc1F	.	-	-	.	-
Cc1ccc(S(=O)(=O)N2CCc3nc(-c4ccccc4)c4c(c3C2)CO[C@@H](C)C4)cc1	-[11.4 µM]	-[11.6 µM]	-[11.5 µM]	-	-[11.6 µM]
Cc1c(NC(=O)/C(C#N)=C/c2ccc(-c3ccc(Cl)cc3)o2)c(=O)n(-c2ccccc2)n1C	-	-	14µM	-	-
Cc1sc2ncnc(N/N=C/c3ccc(O)cc3)c2c1C	-	-	4.5µM	-	13µM[quencher]
C=C(C)[C@@H]1CC[C@]2(C(=O)O)CC[C@]3(C)[C@H](CCC4[C@@]5(C)CC[C@H](O)C(C)(C)[C@@H]5CC[C@]43C)[C@@H]12 (some centres not stated)	.	-	-	.	-
Nc1ccc2nc(-c3ccc(O)cc3)sc2c1	.	-	7.9µM	.	?
O=C(N/N=C\c1c(O)ccc2ccccc12)c1ccc(O)cc1	.	.	.	-	.
Cn1c(N=NC(=O)c2ccccc2)c(O)c2ccccc21	-	-	13µM	-	?
O=C1CNC(=S)N1CCc1ccc(O)c(O)c1	12.6µM	-	.	-	-
CC(=O)N1N=C(c2cccc([N+](=O)[O-])c2)OC1c1ccc(Br)cc1 (configuration not stated)	-	-	-	-	-
Cc1ccc(S(=O)(=O)N2CCc3nc(COc4ccccc4)c4c(c3C2)CO[C@@H](C)C4)cc1	-[11.4 µM]	-[11.6 µM]	-[11.5 µM]	-	-[11.6 µM]
C#CCSc1nc2sc3c(c2c(=O)n1-c1cccc(OC)c1)CCN(C(C)=O)C3	.	?	25.1µM	.	-
COC(CNC(=O)c1ccc(N2CCc3ccccc32)c([N+](=O)[O-])c1)OC	-	-	?	-	?
CNC(=S)N=Nc1c(O)[nH]c2ccccc12	-	-	?	-	-
COCCNC(=O)CSc1nc2ccc(N3CCOCC3)cc2c(=O)n1CCc1ccccc1	?	-	?	-43.7	-
COc1ccc(S(=O)(=O)NCC(c2ccco2)S(=O)(=O)c2cccs2)cc1C (configuration not stated)	.	-	-	.	-
N#C/C(=C\c1ccc(-c2ccc(C(=O)O)cc2)o1)C(=O)Nc1ccccc1C(=O)O	.	-	2.5µM	.	-
Cc1ccc(C)c(NC(=O)C(=O)NCCc2c[nH]c3ccccc23)c1	-	-	-	-	?
CCOC(=O)CN(Cc1cc(OC)cc(N(C)C)c1OC)C(=O)C1CC(CO[Si](C)(C)C(C)(C)C)=CN1C(=O)OC(C)(C)C (configuration not stated)	.	.	.	-	.
CC1=C(C(=O)Nc2ccccc2)C(c2ccccc2[N+](=O)[O-])NC(=O)N1 (configuration not stated)	-	?	25µM	-	?
COc1ccc(/C=N/NC(=O)Cn2nc([N+](=O)[O-])cc2C)c(OC)c1OC	-	-	-	-	-
COc1ccc(/C=C/C(=O)c2ccoc2)cc1	?	-	?	-	-
O=C(N/N=C/c1cn(CCOc2ccccc2)c2ccccc12)c1ccncc1	?	-	?	-	14µM[quencher]
CCOc1ccccc1CNC(=O)Cn1nc(C)c2nn(-c3ccc(Cl)cc3)c(C)c2c1=O	.	-	-	.	-
O=C(CNc1cccc2ccccc12)N/N=C/c1cccc(Oc2ccccc2)c1	28.2µM	?	?	-31.8	7.94µM[quencher]
SMILES	KDM4E inh	Tau fibril FP	Tau ThT inhib	Coupling enz	Tau fluor cs
COc1ccc(S(=O)(=O)Nc2cc(S(=O)(=O)c3ccccc3)c(O)cc2C)cc1	.	.	.	-	.
CCCCOC(=O)/C(C#N)=C\c1ccc(-c2ccc(Cl)cc2)o1	.	-	-	.	-
Oc1ccc(/C=N/Nc2nc(N3CCCC3)nc(N3CCCC3)n2)cc1O	17.8µM	-	?	-	?
COc1ccccc1NC(=O)C1=C(C)NC(=O)NC1c1ccccc1[N+](=O)[O-] (configuration not stated)	?	-	?	-41	-
CSc1ccc(CCNC(=O)C(C)n2nc(C)c3sc4ccccc4c3c2=O)cc1 (configuration not stated)	.	-	?	.	-
Cn1cc(/C=C2/SC(=O)N(c3ccccc3)C2=O)c2ccccc21	-	-	-	-	-
CC(=O)C1=C(C)OC2(O)c3ccccc3C(=O)C12O (configuration not stated)	?	?	2.2µM	-	-
CCSc1ncc(/C=N/Nc2ccc(F)cc2)n1C	-	-	8.9µM	-	?
COc1cccc(/C=N/Nc2nnc(C)n2N)c1O	.	.	.	-	.
COC(=O)[C@H](CCSC)NC(=O)c1ccc(NC[C@@H](N)CS)cc1-c1ccccc1	.	.	.	-	.
CCc1ccccc1NC(=O)Nc1ccc2c(c1)N(CC)C(=O)c1ccccc1S2	.	-	-	.	-
CC(=O)c1ccc(NC(=S)NCCc2ccc(S(N)(=O)=O)cc2)cc1	-	-	?	-	-
CCCS(=O)(=O)N1CC(=O)N(c2ccccc2F)C(C)(C(=O)NC2CCCCCC2)C1 (configuration not stated)	.	-	-	.	-
Cc1ccc2onc(CC(=O)Nc3cc(F)ccc3F)c2c1	.	-	-	.	-
C[n+]1cccc2cccc([O-])c21	15.8µM	?	15.8µM	-45.1	-
COc1cc([N+](=O)[O-])cc(/C=N/NC(=O)CSc2nnc(-c3ccccc3)n2C)c1O	20µM	-	.	-	-
CC(C)=CCCC1(C)C=Cc2c(c(C)cc3c2[nH]c2ccccc23)O1 (configuration not stated)	-	-	?	-	8.91µM[quencher]
COc1ccccc1NC(=O)Cc1csc(NC(=S)Nc2ccc(C)cc2)n1	-	?	-	.	13µM[quencher]
CSc1ccc(CCNc2ncnc3onc(C)c23)cc1	.	-	-	.	-
Cc1ccc(Cn2c(/C=C/c3ccco3)nc3ccccc32)cc1	?	?	25.1µM	-	?
COc1ccc(OC)c2c(=S)c3ccccc3[nH]c12	?	7.94µM	3.98µM	-	11.2µM[quencher]
CC(C)NC(=O)Cn1nnc(-c2ccc(Cl)cc2)n1	-	?	25.1µM	-	?
O=C(Nc1ccccc1)C(Cl)C(=O)c1ccccc1 (configuration not stated)	.	.	.	-	.
CCOC(=O)C1=C(C)c2ccccc2OC1(CC)C(=O)OCC (configuration not stated)	.	-	-	-	-
Cc1cccc(/C=N\NC(=O)c2ccc(Cl)cc2)c1O	16µM	-	-	-	-
CCN(CC)C(=O)Cn1c(SCCOc2ccc(Cl)cc2)nc2ccccc21	.	-	-	.	-
c1ccc2c(Cc3c[nH]c4ccccc34)c[nH]c2c1	-	?	?	-	15.8µM![quencher]
Cc1cccc2cc(CN(Cc3ccco3)C(c3nnnn3CCc3ccccc3)C(C)C)c(=O)[nH]c12 (configuration not stated)	18µM	-	-	-	-
CCOc1cccc(C=Nc2cc(C)cc(C)c2O)c1O	?	?	25µM	-	?
O=C(O)CC/C(=N\Nc1ccc([N+](=O)[O-])cc1)c1ccccc1	-	-	7.9µM	-	?
